# Key:
# [1] = target: T1, Ephrin type-A receptor 3 (Homo sapiens) (UniProt P29320); conditions: at 10 µM
# T1 sequence (whole entry): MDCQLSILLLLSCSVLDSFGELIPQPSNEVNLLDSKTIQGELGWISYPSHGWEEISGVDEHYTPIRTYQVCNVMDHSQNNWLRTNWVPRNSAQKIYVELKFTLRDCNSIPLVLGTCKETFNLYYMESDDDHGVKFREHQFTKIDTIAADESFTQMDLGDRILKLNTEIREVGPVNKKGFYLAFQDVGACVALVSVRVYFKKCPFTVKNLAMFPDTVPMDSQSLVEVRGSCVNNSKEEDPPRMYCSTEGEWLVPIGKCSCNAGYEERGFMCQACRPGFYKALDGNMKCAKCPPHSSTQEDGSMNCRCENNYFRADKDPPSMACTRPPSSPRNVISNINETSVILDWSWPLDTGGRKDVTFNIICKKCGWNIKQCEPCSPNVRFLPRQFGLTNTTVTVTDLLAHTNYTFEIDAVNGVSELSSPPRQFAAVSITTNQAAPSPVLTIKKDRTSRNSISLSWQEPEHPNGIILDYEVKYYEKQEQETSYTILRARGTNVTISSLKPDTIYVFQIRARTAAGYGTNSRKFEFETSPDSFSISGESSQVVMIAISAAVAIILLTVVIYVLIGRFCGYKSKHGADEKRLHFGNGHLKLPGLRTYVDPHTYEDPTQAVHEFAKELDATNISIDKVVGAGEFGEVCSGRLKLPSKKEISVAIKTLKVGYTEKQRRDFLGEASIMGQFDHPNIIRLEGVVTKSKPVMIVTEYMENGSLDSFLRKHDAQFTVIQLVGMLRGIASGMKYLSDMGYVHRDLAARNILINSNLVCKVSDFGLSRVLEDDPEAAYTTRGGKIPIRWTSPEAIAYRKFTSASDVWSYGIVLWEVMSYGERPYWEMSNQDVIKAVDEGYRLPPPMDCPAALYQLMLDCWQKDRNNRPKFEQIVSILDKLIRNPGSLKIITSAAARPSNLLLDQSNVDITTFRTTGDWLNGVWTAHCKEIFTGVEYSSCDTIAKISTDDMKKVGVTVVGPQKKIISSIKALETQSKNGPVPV
# [2] = target: Ephrin type-A receptor 4 (Homo sapiens) (UniProt P54764); conditions: at 1 µM
# Ephrin type-A receptor 4 (Homo sapiens), sequence (P54764 whole entry): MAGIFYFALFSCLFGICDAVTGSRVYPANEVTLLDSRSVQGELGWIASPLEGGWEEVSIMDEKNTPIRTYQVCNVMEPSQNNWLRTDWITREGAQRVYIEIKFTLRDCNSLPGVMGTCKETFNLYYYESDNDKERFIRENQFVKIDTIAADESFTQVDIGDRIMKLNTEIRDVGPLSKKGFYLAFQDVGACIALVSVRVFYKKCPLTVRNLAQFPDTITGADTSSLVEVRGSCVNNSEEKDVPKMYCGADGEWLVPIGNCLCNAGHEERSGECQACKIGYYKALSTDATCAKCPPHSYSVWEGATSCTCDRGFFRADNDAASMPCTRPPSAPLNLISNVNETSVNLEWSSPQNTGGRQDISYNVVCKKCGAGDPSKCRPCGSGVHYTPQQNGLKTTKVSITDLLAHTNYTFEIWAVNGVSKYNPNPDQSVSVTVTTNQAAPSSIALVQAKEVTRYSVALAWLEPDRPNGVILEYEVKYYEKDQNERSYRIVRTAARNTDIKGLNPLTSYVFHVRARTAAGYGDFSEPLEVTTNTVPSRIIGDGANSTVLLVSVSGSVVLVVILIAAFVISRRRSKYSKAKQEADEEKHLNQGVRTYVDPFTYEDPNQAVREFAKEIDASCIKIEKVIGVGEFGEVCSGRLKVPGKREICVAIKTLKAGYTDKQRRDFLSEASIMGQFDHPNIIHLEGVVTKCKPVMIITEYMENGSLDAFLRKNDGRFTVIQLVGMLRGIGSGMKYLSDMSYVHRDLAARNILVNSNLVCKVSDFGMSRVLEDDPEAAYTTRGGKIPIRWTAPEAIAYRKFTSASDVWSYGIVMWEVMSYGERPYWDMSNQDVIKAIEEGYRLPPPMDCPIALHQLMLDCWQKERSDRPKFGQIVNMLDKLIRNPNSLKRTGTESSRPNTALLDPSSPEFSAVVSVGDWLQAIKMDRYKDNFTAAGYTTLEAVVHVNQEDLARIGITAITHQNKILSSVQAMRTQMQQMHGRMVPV
# [3] = target: Ephrin type-A receptor 4 (Homo sapiens) (UniProt P54764); conditions: at 10 µM
# [4] = target: Ephrin type-A receptor 5 (Homo sapiens) (UniProt P54756); conditions: at 1 µM
# Ephrin type-A receptor 5 (Homo sapiens), sequence (P54756 whole entry): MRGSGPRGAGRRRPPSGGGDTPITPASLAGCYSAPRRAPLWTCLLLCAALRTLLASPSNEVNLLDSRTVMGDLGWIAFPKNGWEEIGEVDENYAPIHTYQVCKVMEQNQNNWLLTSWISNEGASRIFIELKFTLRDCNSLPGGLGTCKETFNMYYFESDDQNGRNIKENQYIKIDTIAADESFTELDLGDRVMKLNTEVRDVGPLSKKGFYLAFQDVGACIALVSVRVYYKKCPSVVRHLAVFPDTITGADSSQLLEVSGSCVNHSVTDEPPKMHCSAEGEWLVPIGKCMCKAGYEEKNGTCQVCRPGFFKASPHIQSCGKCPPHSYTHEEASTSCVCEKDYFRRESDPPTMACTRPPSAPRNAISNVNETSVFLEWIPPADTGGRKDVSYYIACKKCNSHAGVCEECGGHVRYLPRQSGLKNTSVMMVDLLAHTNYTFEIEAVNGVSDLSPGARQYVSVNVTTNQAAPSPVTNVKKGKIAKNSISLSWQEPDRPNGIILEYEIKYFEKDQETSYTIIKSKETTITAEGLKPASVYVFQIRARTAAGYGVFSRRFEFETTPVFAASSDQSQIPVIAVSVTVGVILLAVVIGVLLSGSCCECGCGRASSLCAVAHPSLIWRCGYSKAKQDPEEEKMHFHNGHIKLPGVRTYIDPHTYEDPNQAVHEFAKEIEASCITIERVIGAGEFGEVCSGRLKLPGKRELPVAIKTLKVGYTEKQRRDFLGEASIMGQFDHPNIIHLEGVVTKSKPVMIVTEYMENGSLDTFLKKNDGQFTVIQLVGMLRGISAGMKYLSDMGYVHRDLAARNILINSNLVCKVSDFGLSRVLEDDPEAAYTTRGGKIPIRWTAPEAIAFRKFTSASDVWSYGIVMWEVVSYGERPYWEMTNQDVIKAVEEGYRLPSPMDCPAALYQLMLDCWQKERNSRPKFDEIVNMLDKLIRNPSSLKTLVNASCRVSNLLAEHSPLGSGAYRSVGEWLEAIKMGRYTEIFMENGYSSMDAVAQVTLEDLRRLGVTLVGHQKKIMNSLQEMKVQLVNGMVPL
# [5] = target: Ephrin type-A receptor 5 (Homo sapiens) (UniProt P54756); conditions: at 10 µM
# [6] = target: Ephrin type-A receptor 7 (Homo sapiens) (UniProt Q15375); conditions: at 1 µM
# Ephrin type-A receptor 7 (Homo sapiens), sequence (Q15375 28-998 limits assumed): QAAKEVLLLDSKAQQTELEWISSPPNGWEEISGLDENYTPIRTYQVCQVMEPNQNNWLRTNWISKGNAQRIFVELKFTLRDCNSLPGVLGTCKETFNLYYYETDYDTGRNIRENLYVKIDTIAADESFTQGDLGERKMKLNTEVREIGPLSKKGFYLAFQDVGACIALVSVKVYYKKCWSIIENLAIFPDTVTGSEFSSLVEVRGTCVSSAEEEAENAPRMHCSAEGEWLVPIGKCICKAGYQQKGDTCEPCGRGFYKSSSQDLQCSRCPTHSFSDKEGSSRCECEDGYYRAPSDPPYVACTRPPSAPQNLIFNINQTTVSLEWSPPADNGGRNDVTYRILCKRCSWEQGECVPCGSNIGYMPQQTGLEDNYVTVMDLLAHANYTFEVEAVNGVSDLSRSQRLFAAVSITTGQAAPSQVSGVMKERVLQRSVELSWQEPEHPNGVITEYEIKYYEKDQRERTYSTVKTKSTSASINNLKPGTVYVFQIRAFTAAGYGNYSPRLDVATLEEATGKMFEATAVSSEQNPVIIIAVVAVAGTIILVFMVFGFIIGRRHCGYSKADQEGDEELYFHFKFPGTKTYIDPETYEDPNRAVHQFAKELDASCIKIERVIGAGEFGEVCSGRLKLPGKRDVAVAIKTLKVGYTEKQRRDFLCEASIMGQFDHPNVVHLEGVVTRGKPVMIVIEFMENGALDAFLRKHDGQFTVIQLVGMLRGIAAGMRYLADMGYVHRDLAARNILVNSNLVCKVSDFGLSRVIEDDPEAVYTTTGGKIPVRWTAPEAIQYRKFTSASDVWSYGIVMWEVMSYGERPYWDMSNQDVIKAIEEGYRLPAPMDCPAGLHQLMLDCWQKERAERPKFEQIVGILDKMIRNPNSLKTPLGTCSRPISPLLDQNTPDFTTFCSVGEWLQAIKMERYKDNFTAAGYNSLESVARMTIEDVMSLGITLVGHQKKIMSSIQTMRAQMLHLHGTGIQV
# [7] = target: Ephrin type-A receptor 7 (Homo sapiens) (UniProt Q15375); conditions: at 10 µM
# [8] = target: T2, Ephrin type-A receptor 8 (Homo sapiens) (UniProt P29322); conditions: at 1 µM
# T2 sequence (whole entry): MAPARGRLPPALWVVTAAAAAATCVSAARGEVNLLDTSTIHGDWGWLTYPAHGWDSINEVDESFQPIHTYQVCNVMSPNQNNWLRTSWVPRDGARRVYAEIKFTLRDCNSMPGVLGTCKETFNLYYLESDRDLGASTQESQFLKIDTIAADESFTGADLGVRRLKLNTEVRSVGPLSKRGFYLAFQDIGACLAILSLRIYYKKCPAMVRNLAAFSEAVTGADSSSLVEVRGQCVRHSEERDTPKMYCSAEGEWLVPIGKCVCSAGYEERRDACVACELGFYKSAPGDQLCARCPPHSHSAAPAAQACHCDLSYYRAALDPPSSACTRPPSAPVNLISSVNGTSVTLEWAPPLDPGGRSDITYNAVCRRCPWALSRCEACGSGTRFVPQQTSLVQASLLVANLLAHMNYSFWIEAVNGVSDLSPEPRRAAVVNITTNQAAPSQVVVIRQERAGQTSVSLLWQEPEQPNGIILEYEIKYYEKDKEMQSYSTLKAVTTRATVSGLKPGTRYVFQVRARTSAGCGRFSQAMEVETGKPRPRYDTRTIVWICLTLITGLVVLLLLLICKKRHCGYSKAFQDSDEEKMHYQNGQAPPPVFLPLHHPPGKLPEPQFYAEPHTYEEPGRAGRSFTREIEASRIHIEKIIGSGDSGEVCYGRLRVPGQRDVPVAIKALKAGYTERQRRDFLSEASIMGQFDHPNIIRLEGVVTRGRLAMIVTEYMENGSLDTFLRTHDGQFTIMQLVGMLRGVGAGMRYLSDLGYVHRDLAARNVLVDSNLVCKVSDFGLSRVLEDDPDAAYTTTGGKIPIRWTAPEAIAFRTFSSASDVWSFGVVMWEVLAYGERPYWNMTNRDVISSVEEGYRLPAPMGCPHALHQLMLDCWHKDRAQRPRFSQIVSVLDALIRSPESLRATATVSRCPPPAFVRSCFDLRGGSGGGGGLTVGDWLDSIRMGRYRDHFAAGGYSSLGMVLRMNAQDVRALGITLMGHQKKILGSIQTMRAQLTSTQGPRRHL
# [9] = target: T2, Ephrin type-A receptor 8 (Homo sapiens); conditions: at 10 µM
# [10] = target: T3, Ephrin type-B receptor 1 (Homo sapiens) (UniProt P54762); conditions: at 1 µM
# T3 sequence (whole entry): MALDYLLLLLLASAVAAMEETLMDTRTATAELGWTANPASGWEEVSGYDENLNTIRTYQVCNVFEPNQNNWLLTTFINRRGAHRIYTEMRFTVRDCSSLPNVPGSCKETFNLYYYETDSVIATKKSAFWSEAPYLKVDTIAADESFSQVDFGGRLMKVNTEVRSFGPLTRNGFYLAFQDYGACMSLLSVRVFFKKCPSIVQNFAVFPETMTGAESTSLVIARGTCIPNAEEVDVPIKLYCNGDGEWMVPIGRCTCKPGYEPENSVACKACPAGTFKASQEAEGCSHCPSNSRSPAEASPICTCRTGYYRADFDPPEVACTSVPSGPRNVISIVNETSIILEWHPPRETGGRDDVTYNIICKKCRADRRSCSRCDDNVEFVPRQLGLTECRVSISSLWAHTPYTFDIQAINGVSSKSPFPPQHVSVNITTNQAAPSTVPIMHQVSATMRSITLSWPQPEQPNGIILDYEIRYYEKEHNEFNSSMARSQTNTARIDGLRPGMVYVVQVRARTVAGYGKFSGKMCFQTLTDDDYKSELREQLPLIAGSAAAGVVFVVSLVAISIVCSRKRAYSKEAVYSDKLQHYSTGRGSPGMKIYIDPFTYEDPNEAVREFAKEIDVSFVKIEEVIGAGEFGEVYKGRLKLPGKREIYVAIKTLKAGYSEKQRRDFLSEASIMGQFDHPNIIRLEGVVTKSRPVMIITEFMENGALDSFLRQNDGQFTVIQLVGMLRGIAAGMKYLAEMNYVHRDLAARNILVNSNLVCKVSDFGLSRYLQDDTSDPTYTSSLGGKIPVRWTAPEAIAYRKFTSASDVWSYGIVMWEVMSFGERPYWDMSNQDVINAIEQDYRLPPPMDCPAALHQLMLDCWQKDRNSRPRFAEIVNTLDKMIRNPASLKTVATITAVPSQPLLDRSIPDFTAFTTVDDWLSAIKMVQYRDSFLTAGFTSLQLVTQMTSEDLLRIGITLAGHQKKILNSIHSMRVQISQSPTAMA
compound,measurement,setting,value
Oc1ccc(Nc2nc(-c3ccc(Cl)cc3)cs2)cc1,residual activity,[1],111%
same,residual activity,[2],113%
same,residual activity,[3],103%
same,residual activity,[4],112%
same,residual activity,[5],86%
same,residual activity,[6],105%
same,residual activity,[7],102%
same,residual activity,[8],99%
same,residual activity,[9],96%
same,residual activity,[10],108%

# Reference: ChEMBL document CHEMBL2218924, “A broad activity screen in support of a chemogenomic map for kinase signalling research and drug discovery” (Biochem J, 2013)
